From PubChem BioAssay AID1963322 (National Center for Advancing Translational Sciences (NCATS), 2024)
Records with an inconclusive call do not appear. Where a call stands in place of a potency, no number is given. Active and inactive are the calls of the source. Calls follow the shape of the full dose curve.

Target: cAMP-dependent protein kinase catalytic subunit alpha (Homo sapiens) (UniProt P17612)
Test: Protein Kinase A (PKA-HiBiT) SDR gain of signal screen
Method in brief: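 PKA-N-HiBiT enzyme at 10 nM final was preincubated with compounds for 30 min at room temperature, protected from light. Nano-Glo HiBiT reagent was then added for 10 min, and luminescence was read by CCD imager. H-89 served as positive control.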

Structure (SMILES) | activity change, positive = signal gain | Potency
c1ccc2c(-c3cnn4cc(-c5ccc(N6CCNCC6)cc5)cnc34)ccnc2c1 | 6.14% [at 3.64 µM] (inactive) | 
CN1CCN(CCCNc2ncc(Cl)c(-c3cc4c(C(=O)NC5CC5)cccc4s3)n2)CC1 |  | inactive
O=C(Nc1ccc(OC(F)(F)F)cc1)c1sccc1NCc1ccnc2ccccc12 |  | inactive
N#Cc1cccc(-c2c[nH]c3ncnc(N4CCOCC4)c23)c1 |  | 13.4 µM (active)
Cc1cc(O)c2c(c1)C(=O)c1cc(O)cc(O)c1C2=O |  | inactive
Cn1sc(=O)n(Cc2ccccc2)c1=O |  | inactive
Cn1cc(-c2cc3c(N4CCN(c5ncc([C@@](C)(N)c6ccc(F)cc6)cn5)CC4)ncnn3c2)cn1 |  | inactive
CO[C@@H](C(=O)N1Cc2[nH]nc(NC(=O)c3ccc(N4CCN(C)CC4)cc3)c2C1)c1ccccc1 |  | inactive
O=c1c(O)c(-c2ccc(O)c(O)c2)oc2cc(O)cc(O)c12 |  | inactive
C#Cc1cccc(Nc2ncnc3cc4c(cc23)OCCOCCOCCO4)c1 |  | inactive
O=C(O)C1(Cc2cccc(Nc3nccs3)n2)CCC(Oc2cccc(Cl)c2F)CC1 (stereo unspecified) |  | 14.5 µM (active)
COc1ccc(-n2c(C)c([N+](=O)[O-])c3ccc(O)cc32)cc1 |  | inactive
CC[C@@](C)(Nc1ccnc(-c2c[nH]c3ncccc23)n1)C(=O)NCC(F)(F)F |  | 12 µM (active)
Cc1ccc(NC(=O)c2ccc(CN3CCN(C)CC3)cc2)cc1Nc1nc(-c2cccnc2)cs1 |  | inactive
Cc1c(Cl)cccc1S(=O)(=O)Nc1nc(NCCc2ccccc2)nc2c1CN(Cc1ccccc1)CC2 |  | inactive
Nc1ncc(-c2cnn(CCO)c2)c2scc(-c3ccc(NC(=O)Nc4cccc(F)c4)cc3)c12 |  | inactive
C=CC(=O)Nc1cccc(Oc2nc(Nc3ccc(N4CCN(C)CC4)cc3OC)ncc2Cl)c1 |  | inactive
Cc1cc(F)ccc1-c1nc(NCCN=C(N)NC#N)nc2c1ccc(=O)n2-c1c(F)cccc1F |  | inactive

Structure (SMILES) | activity change, positive = signal gain | Potency
Cc1[nH]c2ccccc2c1C1=C(NCCc2ccc(F)cc2)C(=O)N(C)C1=O |  | inactive
CNS(=O)(=O)c1ccc2c(c1)/C(=C/c1[nH]c3c(c1CCCN1CCN(C)CC1)CCCC3)C(=O)N2 |  | inactive
CCNC(=O)Nc1ccc(-c2nc3c(c(N4CCOC[C@@H]4C)n2)CCN(c2ncccn2)C3)cc1 |  | inactive
CCn1c(=O)c(-c2ccc(Cl)cc2Cl)cc2cnc(Nc3ccc(N4CCNCC4)c(F)c3)nc21 |  | inactive
CCN1CCN(Cc2ccc(NC(=O)c3ccc(C)c(NC(=O)c4cncc(-c5cccs5)c4)c3)cc2C(F)(F)F)CC1 |  | inactive
COc1cc2c(cc1OC)-c1[nH]nc(Nc3cccc(F)c3)c1C2 |  | inactive
Cc1ccc(NC(=O)N2CCN(c3nc(N)nc4sc(-c5cccnc5)nc34)CC2)cc1 |  | inactive
c1ccc(-c2oc3ncnc(NC[C@@H]4CCCO4)c3c2-c2ccccc2)cc1 |  | inactive
COC(=O)Nc1ccc(-c2nc(N3CCOCC3)c3cnn(C4CCN(C(=O)OC)CC4)c3n2)cc1 |  | inactive
COc1cc2nccc(Oc3ccc(NC(=O)Nc4ccc(F)cc4F)c(F)c3)c2cc1OC |  | inactive
CNC(=O)c1ccccc1Nc1nc(Nc2ccc(N3CCOCC3)cc2OC)ncc1Cl |  | inactive
Cn1cc(-c2[nH]c3cc(NC(=O)[C@H](N)C4CCCCC4)cc4c3c2C=NNC4=O)cn1 |  | 0.6 µM (active)
Oc1ccc(-c2ccc(-c3cc(Nc4cccc(CNC5CC5)c4)n[nH]3)cc2)c(O)c1 |  | 10.7 µM (active)
CNc1ncc2cc(-c3cc(NC(=O)NCCC(C)(C)C)c(F)cc3C)c(C)nc2n1 |  | inactive
C=CC(=O)Nc1cc2c(Nc3ccc(F)c(Cl)c3)ncnc2cc1OCCCN1CCOCC1 |  | inactive
O=C(c1cccc(Cl)c1F)N1CCN(Cc2cccc(Nc3nccs3)n2)CC1 |  | inactive
CCN(CC)CCOc1ccc(Nc2ncc3cc(-c4c(Cl)cccc4Cl)c(=O)n(C)c3n2)cc1 |  | inactive
Cc1nc(NC(=O)N2CCC[C@H]2C(N)=O)sc1-c1ccnc(C(C)(C)C(F)(F)F)c1 |  | inactive
